Activity calls are given as the source filed them. Calls follow the shape of the dose curve; as a rule, active = well fitted curve in the direction sought with a large enough effect; inconclusive = small, poorly fitted or top-dose-only effect, or another doubt; inactive = no such curve, though single readings can be large or run the other way.
target: Hexokinase-4 (Homo sapiens) + Glucokinase regulatory protein (Homo sapiens) (UniProt P35557+Q14397); test: qHTS assay for inhibitors of recombinant human GCK-GKRP interaction: HTRF assay (AID 743207); settings: recombinant GCK-GKRP HTRF binding, 60 min; series mostly up to 57.5 µM
Sequence (P35557 whole entry, looked up): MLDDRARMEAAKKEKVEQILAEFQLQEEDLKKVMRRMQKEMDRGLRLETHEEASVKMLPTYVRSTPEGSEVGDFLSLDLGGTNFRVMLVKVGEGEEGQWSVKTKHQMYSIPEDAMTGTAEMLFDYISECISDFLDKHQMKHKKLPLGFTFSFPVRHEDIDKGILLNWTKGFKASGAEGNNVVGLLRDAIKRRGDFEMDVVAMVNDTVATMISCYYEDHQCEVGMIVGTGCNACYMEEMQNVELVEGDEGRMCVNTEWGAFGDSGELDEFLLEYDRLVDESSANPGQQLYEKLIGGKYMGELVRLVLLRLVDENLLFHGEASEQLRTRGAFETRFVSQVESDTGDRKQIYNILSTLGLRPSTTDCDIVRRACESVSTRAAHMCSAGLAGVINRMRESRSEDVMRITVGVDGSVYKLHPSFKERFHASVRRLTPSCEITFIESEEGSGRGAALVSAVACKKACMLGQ
Sequence (Q14397 whole entry, looked up): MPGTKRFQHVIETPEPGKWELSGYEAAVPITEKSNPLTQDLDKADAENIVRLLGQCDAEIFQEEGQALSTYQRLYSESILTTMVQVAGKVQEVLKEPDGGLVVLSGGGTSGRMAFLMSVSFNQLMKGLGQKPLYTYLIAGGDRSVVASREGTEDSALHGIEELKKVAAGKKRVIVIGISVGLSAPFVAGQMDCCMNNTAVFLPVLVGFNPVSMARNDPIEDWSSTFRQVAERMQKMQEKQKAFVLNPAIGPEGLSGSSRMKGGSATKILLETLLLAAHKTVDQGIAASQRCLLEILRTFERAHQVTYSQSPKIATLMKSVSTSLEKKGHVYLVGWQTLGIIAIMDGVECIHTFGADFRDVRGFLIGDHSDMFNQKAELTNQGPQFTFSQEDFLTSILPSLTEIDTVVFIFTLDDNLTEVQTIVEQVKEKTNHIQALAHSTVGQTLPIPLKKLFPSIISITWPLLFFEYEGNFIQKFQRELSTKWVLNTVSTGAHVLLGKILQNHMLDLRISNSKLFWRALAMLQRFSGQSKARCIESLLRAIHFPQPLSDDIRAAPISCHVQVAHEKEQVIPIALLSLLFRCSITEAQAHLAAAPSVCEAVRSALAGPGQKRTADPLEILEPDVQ
From the text: Glucokinase (GCK) is a glucose sensor in hepatocytes and pancreatic beta-cells. Hepatic GCK is regulated by glucokinase regulatory protein (GKRP), which is predominantly localized to the liver. GKRP binds to GCK inhibiting its activity in the fasting state while in the presence of glucose the GKRP is displaced. There is an additional layer of regulation by fructose 1-phosphate and fructose 6-phosphate, which inhibit and enhance the GCK-GKRP interaction, respectively. GCK plays a role in glucose homeostasis and there is an interest in the development of strategies to activate GCK to lower blood glucose levels in type 2 diabetes. To date the majority of effort has focused on direct activation of GCK and the assays developed herein look to activate GCK by inhibiting its binding to GKRP. A compound that inhibits the interaction of GCK with GKRP could be important for the treatment of diabetes and can also be used as a tool compound to further elucidate GCK-GKRP biology. To that end, we have developed an HTS biochemical assay using HTRF technology for to interrogate the GCK-GKRP interaction. This assay was screened against a small compound library to look for modulators of activity.
3 uL of 5 nM GST-GCK and 5 nM FLAG-GKRP proteins with 2 uM S6P (columns 1-2, 4-48; Millipore, Billerica, MA) are dispensed into Greiner, white solid-bottom 1536-well assay plates; columns 3 receive buffer without GCK as a control for maximum inhibition. Buffer contains 2 mM MgCl2, 25 mM KCl, 25 mM Hepes, 1 mM DTT, 0.1% Tween 20 and 0.025% BSA and the pH was adjusted to 7.1. Compounds (23 nL) are then transferred via Kalypsys pin tool equipped with 1536-pin array (10 nL slotted pins, V&P Scientific, San Diego, CA). The library compounds are in columns 5-48 and columns 1-4 serve as controls with DMSO in columns 1 and 3 and 26 mM 1:1.5 fold serial of gluckokinase activator (GKA-EMD) in column 2 and 26 mM of the glucokinase activator (GKA-EMD) in column 4. Following addition of compound, 1 uL of detection antibodies (anti-Flag XL 665 and anti-GST K in reconstitution buffer from Cisbio, Bedford, MA; 0.7 ng/well and 0.0945 ng/well, respectively) is added, and the mixture is allowed to equilibrate for 60 minutes at room temperature. Data are normalized to DMSO-treated control columns with (maximum signal) and without (minimum signal) enzyme. Plates were read on an Envision plate reader (PerkinElmer, Shelton, CT, USA) with excitation at 320 nm and dual-wavelength detection at the Fret donor wavelength (615 nm) and the FRET acceptor wavelength (665 nm).

Structure (SMILES)	outcome
CC(C)(C)NCC(O)c1ccccc1Cl (stereo not given)	inactive
COc1ccc2c(c1OC)C(=O)O[C@H]2[C@@H]1c2cc3c(cc2CCN1C)OCO3	inactive
CC(C)N(CCC(C(N)=O)(c1ccccc1)c1ccccn1)C(C)C (stereo not given)	inactive
CC(C)c1cccc(C(C)C)c1O	inactive
O=c1[nH]oc2c1CCNC2	inactive
C=C(C)[C@H]1CN[C@H](C(=O)O)[C@H]1CC(=O)O	inactive
O=C(O)CCCc1ccc(N(CCCl)CCCl)cc1	inactive
CN1C(=O)CCS(=O)(=O)C1c1ccc(Cl)cc1 (stereo not given)	inactive
O=C(CCCN1CCC2(CC1)C(=O)NCN2c1ccccc1)c1ccc(F)cc1	inactive
NCCc1ccc(O)cc1	inactive
Cc1ncsc1CCCl	inactive
CCC1(c2ccc(N)cc2)CCC(=O)NC1=O (stereo not given)	inactive
CC(NC(C)(C)C)C(=O)c1cccc(Cl)c1 (stereo not given)	inactive
O=P1(N(CCCl)CCCl)NCCCO1 (stereo not given)	inactive
CCCCC/C=C\C/C=C\C/C=C\C/C=C\CCCC(=O)NCC(=O)O	inactive

Reference: PubChem BioAssay (NCATS)
